Consider 40 molecules from PubChem BioAssay (Tox21).

Records with an inconclusive call do not appear. Values without a mark were called inactive. The source made the active and inactive calls. The call rests on the fitted dose curve; in most records, active means well fitted cell-killing curve with a large enough effect in the repeat runs; inconclusive means weak or mixed curves; inactive means flat fitted curve, though single readings scatter.
On the % scale 0 is the no-effect control and ±100 the full control effect.

This assay in a line: qHTS assay to identify small molecule antagonists of the TGF-beta/Smad signaling pathway - cell viability counter screen (AID 1346824). Further: nearly all actives have a fitted effect of over 50% in size. To be noted: SBE-bla HEK293T viability, CellTiter-Glo luminescence; series mostly up to 76.8 µM. The text has this:
U.S. Tox21 Program National Center for Advancing Translational Sciences [NCATS] NIH Chemical Genomics Center [NCGC] U.S. Environmental Protection Agency [EPA] National Institutes of Environmental Health Sciences [NIEHS] National Toxicology Program [NTP] U.S. Food and Drug Administration [FDA] Tox21 Assay Overview: Transforming growth factor beta (TGF-beta) superfamily consists of a large number of structurally related dimeric proteins that act as hormones or local mediators in regulating a wide range of biological functions. This superfamily includes TGF-betas themselves, the bone morphogenetic proteins (BMPs) and the activins. These ligands induce oligomerization of serine/threonine receptor kinases and phosphorylate the cytoplasmic signaling molecules of Smad protein family. CellSensor SBE-bla HEK 293T cell line (Life Technologies, Carlsbad, CA), responsive to TGF-beta was used to screen Tox21 10K compound library for identification of agonists/antagonists of the Smad signaling pathway. This cell line contains a beta-lactamase reporter gene under control of the Smad binding element (SBE) stably integrated into HEK 293T cells. Also cytotoxicity of the compounds was tested in parallel by measuring the cell viability using CellTiter-Glo assay system in the same wells.
Tox21 Assay Protocol Summary: SBE-bla HEK 293T cells were dispensed at 4,000/well in 5 uL of assay medium into black wall/clear-bottom 1536-well plates using a Multidrop Combi (ThermoFisher Scientific, Waltham, MA) dispenser. After the assay plates were incubated at 37 C and 5% CO2 for an overnight, 23 nL of compounds dissolved in DMSO, positive controls or DMSO only was transferred to the assay plate by a Pintool station (Kalypsys, San Diego, CA). Compound transfer was followed by the addition of 1 uL of 0.25 ng/mL TGF-beta1 or assay buffer using two separate tips of Flying Reagent Dispenser (FRD, Aurora Discovery, San Diego, CA). The assay plates were incubated at 37 C and 5% CO2 for 5 hr. One uL of LiveBLAzer B/G FRET substrate (Life Technologies) was added using a Flying Reagent Dispenser (FRD, Aurora Discovery, San Diego, CA) and the plates were incubated at room temperature for 2 hr. Fluorescence intensity (405 nm excitation, 460 nm and 530 nm emissions) was measured using an Envision plate reader (PerkinElmer, Shelton, CT). For cytotoxicity read, 4 uL of CellTiter-Glo reagent (Promega Corporation, Madison, WI) was added to each well of the assay plates using FRD. After 30 min incubation at room temperature, the luminescence intensity was measured using ViewLux plate reader (PerkinElmer).
Background: Quantitative high-throughput screening tests each substance at several concentrations.
With `OCCN(CCO)c1cccc(Cl)c1`, the call was inactive.
As for `CC(=O)Nc1ccc(S(=O)(=O)Cl)cc1`, the call was inactive.
With `CCCCCCOC(=O)CC`, the molecule was classed as inactive.
Take `ClCCCl`: the molecule was called inactive.
Same read-out and setting: the same measure for `O=C(NCCN1CCOCC1)c1ccc(Cl)cc1`: “inactive”.
Take `CCCCCCCCC1CCC(=O)O1` (stereo not given): the outcome was inactive.
`COc1ccc2nc(SCc3ncc(C)c(OC)c3C)[nH]c2c1`: the outcome was inactive.
Take `On1nnc2ccccc21`: the molecule was classed as inactive.
Consider `CC(C)C(=O)OCc1cccc(OC(=O)[C@@H]2N3C(=O)[C@@H](NC(=O)Cc4ccccc4)[C@H]3SC2(C)C)c1`, for which the molecule was called inactive.
With `C[C@@H]1O[C@@H](O[C@@H]2[C@@H](O)[C@H](OCCc3ccc(O)c(O)c3)O[C@H](CO[C@@H]3O[C@H](CO)[C@@H](O)[C@H](O)[C@H]3O)[C@H]2OC(=O)/C=C/c2ccc(O)c(O)c2)[C@H](O)[C@H](O)[C@H]1O`, the result was inactive.
Take `NS(=O)(=O)c1ccc(NC(=O)CCC(=O)O)cc1`: the outcome was inactive.
For `Cc1nc2n(c(=O)c1CCN1CCC(c3noc4cc(F)ccc34)CC1)CCC[C@H]2O`, the viability change, negative = cytotoxic is 1.49% [at 15.8 µM].
For the molecule `C=C(C)C(=O)OCCNC(C)(C)C`, the molecule was classed as inactive.
Still for that read-out and setting: the same measure for `CC(C)(C)c1cc(CCC(=O)NN)cc(C(C)(C)C)c1O`: “inactive”; for `CC(CC=O)CCCC(C)(C)O` (stereo not given): “inactive”; for `CC(CN)CC(C)(C)CCN` (stereo not given): “inactive”.
For the molecule `O=P(O)(O)OP(=O)(O)O`, the molecule was called inactive.
Turning to `C[Si](C)(C)C`, the call was inactive.
In the case of `CC(=O)N[C@@H](CCC(=O)O)C(=O)O`, the molecule was classed as inactive.
`CCCOC(=O)C(C)O` (stereo not given): the molecule was called inactive.
In the case of `C[C@@H](Oc1ccc(CNC(=O)c2cccnc2Oc2ccc3c(c2)OCO3)c(F)c1)C(=O)O`, the result was inactive.
On the same count and under the same terms, the same measure for `CC(C)NCC(O)COc1cccc2[nH]ccc12` (stereo not given): “inactive”; for `C=C(C)C1CCC(C)(O)CC1` (stereo not given): “inactive”; for `Cc1cc(NC(=O)C2=C(O)c3ccccc3S(=O)(=O)N2C)no1`: “inactive”.
For the molecule `CCCCCCCCC(=O)Cl`, the call was inactive.
As to `CC(C)CC(C)CC(C)CC(C)COC(=O)c1ccccc1C(=O)OCC(C)CC(C)CC(C)CC(C)C` (stereo not given), the molecule was classed as inactive.
`NCCN1CCOCC1`: the outcome was inactive.
Regarding `FC(F)(F)c1ccccc1-n1ccnc1`, the result was inactive.
Same read-out and setting: with `CC(C)=O` the entry was “inactive”.
Still for that read-out and setting: the same measure for `CN(C)CCOCCO`: “inactive”; for `C=Cc1ccccn1`: “inactive”; for `COc1cc(C(=S)N2CCOCC2)cc(OC)c1OC`: “inactive”.
Consider `O=C(CS(=O)Cc1ccco1)NC/C=C\COc1cc(CN2CCCCC2)ccn1` (stereo not given), for which the result was inactive.
As for `O=S(O)(O)=S`, the viability change, negative = cytotoxic was -0.132% [at 6.97 µM].
Turning to `COc1ccc2c(c1OC)C(=O)O[C@@H]2[C@H]1c2c(cc3c(c2OC)OCO3)CCN1C`, the call was inactive.
As for `COC(=O)C1CC(=O)C(C(=O)OC)CC1=O` (stereo not given), the viability change, negative = cytotoxic was -4.8% [at 6.97 µM].
For the molecule `Oc1ccccc1-c1nnco1`, the outcome was inactive.
For `CC1=C(C(=O)O)N2C(=O)[C@@H](NC(=O)[C@H](N)c3ccc(O)cc3)[C@H]2SC1`, the outcome was inactive.
For `O=C(c1ccc(O)cc1)c1ccc(O)c(O)c1O`, the molecule was called inactive.
Still for that read-out and setting: the same measure for `CC(C)OC(=O)CCCCC(=O)OC(C)C`: “inactive”.
